Assay [1] is described as follows: ACEA_ER_80hr: ACEA Biosciences xCELLigence Real-Time Cell Analysis on Estrogen Receptor Agonism for Proliferation (AID 2282667; active means hit-call score of the fitted dose curve at least 0.9, where 1 is the maximum). The settings on record: T47D proliferation, impedance (xCELLigence), 80 h. The method, boiled down:
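Real-time electrical impedance tracked growth of the human breast line T47D, with the 80 h post-dosing value used. Dosing spanned eight 1:4 steps down from a 100 uM final top concentration, run in duplicate.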

Assay [2] in a line: ATG_CRE_CIS: Attagene CIS-FACTORIAL HepG2 Assay for human cAMP Responsive Element (CRE) binding protein 3 (AID 2282926). The following applies: HepG2 CRE cis-reporter, Attagene multiplexed mRNA; actives raise or lower the signal. A digest of the protocol: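 Assay format: transient reporter transfection of HepG2, 24 h treatment, total RNA isolation with DNase I step. Reporter abundance read by fluorescence after PCR and capillary separation; DMSO-normalised gain or loss fitting.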

Assay [3] concerns the target CCAAT/enhancer-binding protein beta (Homo sapiens) (UniProt P17676). Put plainly: ATG_C_EBP_CIS: Attagene CIS-FACTORIAL HepG2 Assay for human CCAAT/Enhancer Binding Protein (C/EBP) beta (AID 2282927). The settings on record: HepG2 Attagene cis-factorial transcription factor reporter; actives raise or lower the signal. A digest of the protocol: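 HepG2, transient MRTU transfection, 24 h treatment. RT-PCR plus CE fluorescence; DMSO negative control, bidirectional fit.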

Assay [4] can be described thus: ATG_CMV_CIS: Attagene CIS-FACTORIAL HepG2 Assay for human CMV (Internal Marker) (AID 2282928).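 Further: endpoint acts as a background internal control marker rather than a target.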 The settings on record: HepG2 CMV promoter reporter, transcription factor profiling; actives raise or lower the signal. A digest of the protocol:
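Reporter transcripts from transfected HepG2 cells are isolated after 24 h of chemical dosing, reverse-transcribed and amplified. Fragments labeled with 6-FAM are cut with HpaI and quantified by capillary electrophoresis; DMSO defines baseline.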

The nature of assay [5]: ATG_DR4_LXR_CIS: Attagene CIS-FACTORIAL HepG2 Assay for human Liver X Receptor (LXR), DR4 submotif (AID 2282929). The settings on record: HepG2 Attagene DR4 cis-reporter, mRNA transcription; actives raise or lower the signal. A digest of the protocol:
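Transiently transfected HepG2 liver cells; cis-regulated reporters; 24 h dosing. RT-PCR plus CE read-out of reporter mRNA. DMSO baseline, bidirectional curve fitting.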

A short description of assay [6]: ATG_AP_1_CIS: Attagene CIS-FACTORIAL HepG2 Assay for human Activator Protein 1 (AP-1) (AID 2282931). The settings on record: HepG2 Attagene cis-factorial AP-1 reporter mRNA; actives raise or lower the signal. The method, boiled down: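 We transfected HepG2 cells transiently with a set of cis-regulated reporter transcription units, dosed them for 24 h, and quantified reporter mRNA via RT-PCR and capillary electrophoresis, scoring gain or loss of signal relative to DMSO.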

Assay [7] is described as follows: ATG_AP_2_CIS: Attagene CIS-FACTORIAL HepG2 Assay for human Activator Protein 2 (AP-2) (AID 2282932). The settings on record: HepG2 AP-2 cis-reporter, Attagene transcription factor profiling; actives raise or lower the signal. The method, boiled down:
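Liver-derived HepG2 line, cis-reporter system measuring endogenous factors; 24 h dosing; reporter mRNA detected by fluorescent RT-PCR and capillary electrophoresis.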

A short description of assay [8]: ATG_BRE_CIS: Attagene CIS-FACTORIAL HepG2 Assay for human Bone Morphogenetic Protein (BMP) Response Element (BRE) (AID 2282933). The settings on record: HepG2 BMP response element reporter, Attagene transcription factor profiling; actives raise or lower the signal. A digest of the protocol:
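A HepG2 multiplex reporter system measured inducible reporter mRNA 24 h post-dosing. Detection: RT-PCR, 6-FAM primer extension, HpaI digestion, capillary electrophoresis. Activity fitted bidirectionally relative to DMSO.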

For assay [9], the target named is Retinoic acid receptor alpha (Homo sapiens) (UniProt P10276). Put plainly: ATG_DR5_RAR_CIS: Attagene CIS-FACTORIAL HepG2 Assay for human Retinoic Acid Receptor Alpha (RARE), DR5 submotif (AID 2282934). The settings on record: HepG2 Attagene cis-factorial RARE DR5 reporter, mRNA; actives raise or lower the signal. A digest of the protocol: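 After 24 h of chemical exposure, transiently transfected HepG2 cells were lysed for total RNA; the DR5-regulated reporter transcript was quantified via RT-PCR and capillary electrophoresis, with activity fitted bidirectionally against DMSO.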
Retinoic acid receptor alpha (Homo sapiens), sequence (P10276 whole entry, looked up): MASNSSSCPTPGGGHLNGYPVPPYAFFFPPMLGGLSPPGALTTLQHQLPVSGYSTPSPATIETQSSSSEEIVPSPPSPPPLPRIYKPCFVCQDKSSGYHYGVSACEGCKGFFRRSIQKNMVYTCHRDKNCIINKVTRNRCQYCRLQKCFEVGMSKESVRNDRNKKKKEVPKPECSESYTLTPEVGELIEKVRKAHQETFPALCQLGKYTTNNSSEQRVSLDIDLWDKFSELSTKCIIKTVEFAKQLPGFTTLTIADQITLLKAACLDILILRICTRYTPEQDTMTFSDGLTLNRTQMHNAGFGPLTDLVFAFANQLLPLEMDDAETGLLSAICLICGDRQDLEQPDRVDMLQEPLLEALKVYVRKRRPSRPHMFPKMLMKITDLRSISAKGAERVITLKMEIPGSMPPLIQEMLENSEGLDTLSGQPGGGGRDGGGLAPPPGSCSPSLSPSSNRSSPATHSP

For assay [10], the target named is Aryl hydrocarbon receptor (Homo sapiens) (UniProt P35869). Put plainly: ATG_Ahr_CIS: Attagene CIS-FACTORIAL HepG2 Assay for human Aryl Hydrocarbon Receptor (Ahr) (AID 2282930). The following applies: HepG2 AhR cis-factorial reporter transcription; actives raise or lower the signal. The method, boiled down:
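Endogenous factor activity is tracked through cis-promoter reporter units transfected into HepG2 cells. Transcript levels at 24 h are read by fluorescent RT-PCR and capillary electrophoresis, with activity in either direction scored relative to DMSO.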

Structures are written as SMILES. Results filed as inconclusive are left out. Calls of active or inactive are those of the source. How the source made its calls, unless noted: active means hit-call score of the fitted dose curve at least 0.9, where 1 is the maximum; inactive means score below 0.9.

CCAAT/enhancer-binding protein beta (Homo sapiens), sequence (P17676 whole entry, looked up): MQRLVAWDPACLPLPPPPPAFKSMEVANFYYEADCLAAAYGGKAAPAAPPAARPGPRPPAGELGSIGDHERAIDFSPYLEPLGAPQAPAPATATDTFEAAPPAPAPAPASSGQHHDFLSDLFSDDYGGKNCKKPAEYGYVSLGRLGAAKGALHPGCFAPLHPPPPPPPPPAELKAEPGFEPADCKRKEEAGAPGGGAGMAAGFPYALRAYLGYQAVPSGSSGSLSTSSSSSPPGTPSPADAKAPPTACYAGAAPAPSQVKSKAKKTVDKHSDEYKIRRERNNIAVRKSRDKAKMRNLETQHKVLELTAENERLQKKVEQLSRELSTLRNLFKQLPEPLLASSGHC
Aryl hydrocarbon receptor (Homo sapiens), sequence (P35869 whole entry, looked up): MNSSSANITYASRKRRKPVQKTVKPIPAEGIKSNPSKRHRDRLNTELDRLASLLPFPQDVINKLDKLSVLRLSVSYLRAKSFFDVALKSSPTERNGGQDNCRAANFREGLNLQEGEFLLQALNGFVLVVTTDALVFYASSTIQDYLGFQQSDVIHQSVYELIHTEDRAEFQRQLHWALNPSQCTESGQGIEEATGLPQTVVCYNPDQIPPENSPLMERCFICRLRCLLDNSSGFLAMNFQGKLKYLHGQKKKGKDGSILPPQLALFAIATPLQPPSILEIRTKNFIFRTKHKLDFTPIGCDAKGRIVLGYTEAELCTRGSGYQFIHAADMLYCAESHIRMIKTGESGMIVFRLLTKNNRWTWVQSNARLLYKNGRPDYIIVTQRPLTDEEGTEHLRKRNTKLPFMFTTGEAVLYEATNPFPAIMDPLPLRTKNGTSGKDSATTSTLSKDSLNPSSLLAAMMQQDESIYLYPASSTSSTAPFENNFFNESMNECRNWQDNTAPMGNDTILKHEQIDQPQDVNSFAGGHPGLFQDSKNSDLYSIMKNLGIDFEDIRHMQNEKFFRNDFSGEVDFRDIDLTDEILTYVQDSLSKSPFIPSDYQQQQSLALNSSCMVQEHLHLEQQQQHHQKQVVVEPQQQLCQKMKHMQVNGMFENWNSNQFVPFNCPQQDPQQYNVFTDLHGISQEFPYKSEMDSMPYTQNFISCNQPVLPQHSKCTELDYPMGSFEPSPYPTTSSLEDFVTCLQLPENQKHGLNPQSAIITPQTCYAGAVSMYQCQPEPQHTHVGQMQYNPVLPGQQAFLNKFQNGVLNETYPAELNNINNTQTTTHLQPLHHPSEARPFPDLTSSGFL

As to `CCCCCCCCCCCCCC(=O)OC(C)C`, the molecule was called inactive in [1], in [2], in assay [3], in assay [4], in assay [5] and in assay [6]. The molecule was classed as inactive in [7], in assay [8] and in assay [9].
Take `C=C1C[C@H]2[C@@H]3C=C(C)C4=CC(=O)CC[C@]4(C)[C@H]3CC[C@]2(C)[C@@]1(OC(C)=O)C(C)=O`: the values for the AC50 in assay [1] and in assay [6] were 0.00363 µM (active) and 63 µM (active), respectively. The call in [2], in assay [3], in assay [4], in assay [10], in assay [7] and in [8] was inactive. Moreover, in [9], the molecule was classed as inactive.
For the molecule `[Cl][Sc]([Cl])[Cl]`, the molecule was classed as inactive in assay [1], in assay [2], in assay [3], in assay [4], in [5] and in [6]. The molecule was classed as inactive in assay [7], in assay [8] and in assay [9].
Turning to `CC(CC=O)CC(C)(C)C` (centres undefined), the result in [1], in [2], in assay [3], in [4], in assay [5] and in [6] was inactive. For the same molecule, the result in assay [7] and in assay [9] was inactive.
Regarding `CC1=CC=C(C(C)C)CC1`, the result in [1], in assay [2], in assay [3], in [4], in [5] and in assay [6] was inactive. The molecule was classed as inactive in assay [7] and in [8].
As for `Cc1ccc([N+](=O)[O-])cc1N`, the call in assay [1], in [2], in [3], in [4], in assay [5] and in assay [7] was inactive. Also, the result in assay [8] and in assay [9] was inactive.
On to `CCCCC1C(=O)N(c2ccccc2)N(c2ccccc2)C1=O`, for which the call in assay [1], in assay [2], in assay [3], in assay [4], in assay [5] and in [6] was inactive. Moreover, the result in [7], in assay [8] and in assay [9] was inactive.
Regarding `Cc1c(C(=O)c2c[nH]n(C)c2=O)ccc(S(C)(=O)=O)c1C1=NOCC1`, the outcome in [1], in assay [2], in assay [3], in [4], in assay [5] and in assay [6] was inactive. Besides, the molecule was called inactive in [7], in assay [8] and in [9].
On to `CCOC(=O)OC(=O)OCC`, for which the molecule was called inactive in assay [1], in [2], in assay [3], in [4], in assay [5] and in [6]. For the same molecule, the result in assay [8] and in assay [9] was inactive.
For `CC(=O)OC/C=C(/C)CCC=C(C)C`, the molecule was classed as inactive in assay [1], in assay [2], in assay [3], in [4], in assay [5] and in [6]. For the same molecule, the call in assay [7], in [8] and in assay [9] was inactive.
In the case of `CCCCC(CC)COS(=O)(=O)O` (centres undefined), the call in assay [1], in [2], in assay [3], in assay [4], in assay [5] and in assay [6] was inactive. Further, the call in assay [7], in assay [8] and in [9] was inactive.
`CCC1COC(=O)O1` (centres undefined): the molecule was called inactive in [1], in assay [2], in assay [3], in assay [4], in assay [5] and in assay [6]. Further, the molecule was classed as inactive in assay [7], in assay [8] and in [9].
Regarding `CCC(C)(O)CCCC(C)C` (centres undefined), the result in assay [1], in assay [2], in assay [3], in assay [4], in assay [10] and in [6] was inactive. Moreover, the outcome in [7], in [8] and in [9] was inactive.
Consider `CC12CCC(CC1)C(C)(C)O2`, for which the molecule was called inactive in assay [1], in [2], in assay [3], in assay [4], in assay [5] and in [6]. The molecule was classed as inactive in assay [7], in assay [8] and in [9].
As for `O=C(Oc1ccccc1)c1ccccc1O`, the outcome in [1], in assay [2], in [3], in [4], in [5] and in assay [6] was inactive. Further, the result in assay [7], in assay [8] and in assay [9] was inactive.
With `CC1=CCC(C(C)C)C=C1` (centres undefined), the outcome in [1], in assay [2], in assay [3], in assay [4], in assay [5] and in [6] was inactive. The molecule was classed as inactive in assay [7] and in assay [8].
For `CC1=CP(=O)(c2ccccc2)CC1` (centres undefined), the outcome in assay [1], in [2], in [3], in [4], in [5] and in [7] was inactive. Moreover, the molecule was called inactive in assay [9].
As for `Nc1ccc(C(=O)O)cc1`, the AC50 (commonly the concentration at which the activity in the assay is half-maximal) in [1] is 50 µM (active). For the same molecule, the molecule was classed as inactive in assay [2], in assay [3], in assay [4], in assay [5], in [6] and in [8]. The call in [9] was inactive.
On to `CCCC1CCCC(=O)O1` (centres undefined), for which the molecule was classed as inactive in assay [1], in [2], in assay [3], in assay [4], in assay [5] and in assay [6]. Also, the outcome in assay [7], in [8] and in [9] was inactive.
For the molecule `C=CC(=O)NCOCCCC`, the call in assay [1], in assay [2], in [3], in assay [4], in assay [5] and in assay [7] was inactive. Further, the molecule was classed as inactive in assay [8] and in assay [9].
For the molecule `CCCCCC[C@@H](O)C/C=C\CCCCCCCC(=O)OCC(O)CO` (some centres undefined), the molecule was classed as inactive in assay [1], in [2], in [3], in assay [8] and in assay [9]. Further, the AC50 in assay [4] was 131 µM (active); in assay [5], 163 µM (active); in [6], 75.7 µM (active); in [7] it was 158 µM (active).
Consider `Nc1ccc(Cl)c(N)c1`, for which the molecule was classed as inactive in assay [1], in assay [2], in [3], in assay [4], in assay [5] and in assay [6]. Further, the call in assay [7], in assay [8] and in [9] was inactive.
On to `CCCCCCCCC(CO)CCCCCC` (centres undefined), for which the result in assay [1], in [3], in assay [6], in assay [7], in assay [8] and in assay [9] was inactive. The AC50 was 100 µM (active) in assay [2], 8.41 µM (active) in assay [4] and 53 µM (active) in [5].
Take `C=CCCCCCCCCO`: the call in [1], in assay [2], in [3], in assay [4], in assay [5] and in assay [6] was inactive. Moreover, the molecule was called inactive in [7] and in assay [8].
For the molecule `CC1(C)[C@@H]2CC[C@@]1(C)C(=O)C2`, the outcome in assay [1], in assay [2], in assay [3], in [4], in [5] and in assay [6] was inactive. Moreover, the result in assay [7], in assay [8] and in [9] was inactive.
As for `C1CCSC1`, the molecule was classed as inactive in assay [1], in [2], in assay [3], in assay [4], in [5] and in assay [6]. The molecule was classed as inactive in [7], in [8] and in [9].

For the origin of these results see PubChem BioAssay (EPA / NIEHS).
